{
  "source": "PubChem BioAssay AID2783",
  "about": "(National Center for Advancing Translational Sciences (NCATS), 2010)",
  "note": "Inconclusive results are not listed. Activity calls are given as the source filed them. The call rests on the fitted dose curve; in most records, active means well fitted inhibition curve with a large enough effect in the polarisation, with a control signal flat (not every such curve was filed as active); inconclusive means small, poorly fitted or top-dose-only effect, or effect the other way, or a change in a side signal; inactive means no such curve, though single readings can be large or run the other way; the % refers to the polarisation. Where a SMILES comes first, the peptide text is derived from it. Bridges are numbered along the chain shown (N, C = ends). [ ]: non-standard residue; d: D form. The star is where a group is joined. ξ: configuration not given here. Octanoyl(6-Me) = CCC(C)CCCCC(=O)*; ξThr(3R) = C[C@@H](O)C(N)C(=O)O; dDab = NCC[C@@H](N)C(=O)O; Dab = NCC[CH](N)C(=O)O",
  "data": [
    {"molecular_target": "Histone-lysine N-methyltransferase 2A (Homo sapiens) (UniProt Q03164)", "sequence (Q03164 whole entry, looked up)": "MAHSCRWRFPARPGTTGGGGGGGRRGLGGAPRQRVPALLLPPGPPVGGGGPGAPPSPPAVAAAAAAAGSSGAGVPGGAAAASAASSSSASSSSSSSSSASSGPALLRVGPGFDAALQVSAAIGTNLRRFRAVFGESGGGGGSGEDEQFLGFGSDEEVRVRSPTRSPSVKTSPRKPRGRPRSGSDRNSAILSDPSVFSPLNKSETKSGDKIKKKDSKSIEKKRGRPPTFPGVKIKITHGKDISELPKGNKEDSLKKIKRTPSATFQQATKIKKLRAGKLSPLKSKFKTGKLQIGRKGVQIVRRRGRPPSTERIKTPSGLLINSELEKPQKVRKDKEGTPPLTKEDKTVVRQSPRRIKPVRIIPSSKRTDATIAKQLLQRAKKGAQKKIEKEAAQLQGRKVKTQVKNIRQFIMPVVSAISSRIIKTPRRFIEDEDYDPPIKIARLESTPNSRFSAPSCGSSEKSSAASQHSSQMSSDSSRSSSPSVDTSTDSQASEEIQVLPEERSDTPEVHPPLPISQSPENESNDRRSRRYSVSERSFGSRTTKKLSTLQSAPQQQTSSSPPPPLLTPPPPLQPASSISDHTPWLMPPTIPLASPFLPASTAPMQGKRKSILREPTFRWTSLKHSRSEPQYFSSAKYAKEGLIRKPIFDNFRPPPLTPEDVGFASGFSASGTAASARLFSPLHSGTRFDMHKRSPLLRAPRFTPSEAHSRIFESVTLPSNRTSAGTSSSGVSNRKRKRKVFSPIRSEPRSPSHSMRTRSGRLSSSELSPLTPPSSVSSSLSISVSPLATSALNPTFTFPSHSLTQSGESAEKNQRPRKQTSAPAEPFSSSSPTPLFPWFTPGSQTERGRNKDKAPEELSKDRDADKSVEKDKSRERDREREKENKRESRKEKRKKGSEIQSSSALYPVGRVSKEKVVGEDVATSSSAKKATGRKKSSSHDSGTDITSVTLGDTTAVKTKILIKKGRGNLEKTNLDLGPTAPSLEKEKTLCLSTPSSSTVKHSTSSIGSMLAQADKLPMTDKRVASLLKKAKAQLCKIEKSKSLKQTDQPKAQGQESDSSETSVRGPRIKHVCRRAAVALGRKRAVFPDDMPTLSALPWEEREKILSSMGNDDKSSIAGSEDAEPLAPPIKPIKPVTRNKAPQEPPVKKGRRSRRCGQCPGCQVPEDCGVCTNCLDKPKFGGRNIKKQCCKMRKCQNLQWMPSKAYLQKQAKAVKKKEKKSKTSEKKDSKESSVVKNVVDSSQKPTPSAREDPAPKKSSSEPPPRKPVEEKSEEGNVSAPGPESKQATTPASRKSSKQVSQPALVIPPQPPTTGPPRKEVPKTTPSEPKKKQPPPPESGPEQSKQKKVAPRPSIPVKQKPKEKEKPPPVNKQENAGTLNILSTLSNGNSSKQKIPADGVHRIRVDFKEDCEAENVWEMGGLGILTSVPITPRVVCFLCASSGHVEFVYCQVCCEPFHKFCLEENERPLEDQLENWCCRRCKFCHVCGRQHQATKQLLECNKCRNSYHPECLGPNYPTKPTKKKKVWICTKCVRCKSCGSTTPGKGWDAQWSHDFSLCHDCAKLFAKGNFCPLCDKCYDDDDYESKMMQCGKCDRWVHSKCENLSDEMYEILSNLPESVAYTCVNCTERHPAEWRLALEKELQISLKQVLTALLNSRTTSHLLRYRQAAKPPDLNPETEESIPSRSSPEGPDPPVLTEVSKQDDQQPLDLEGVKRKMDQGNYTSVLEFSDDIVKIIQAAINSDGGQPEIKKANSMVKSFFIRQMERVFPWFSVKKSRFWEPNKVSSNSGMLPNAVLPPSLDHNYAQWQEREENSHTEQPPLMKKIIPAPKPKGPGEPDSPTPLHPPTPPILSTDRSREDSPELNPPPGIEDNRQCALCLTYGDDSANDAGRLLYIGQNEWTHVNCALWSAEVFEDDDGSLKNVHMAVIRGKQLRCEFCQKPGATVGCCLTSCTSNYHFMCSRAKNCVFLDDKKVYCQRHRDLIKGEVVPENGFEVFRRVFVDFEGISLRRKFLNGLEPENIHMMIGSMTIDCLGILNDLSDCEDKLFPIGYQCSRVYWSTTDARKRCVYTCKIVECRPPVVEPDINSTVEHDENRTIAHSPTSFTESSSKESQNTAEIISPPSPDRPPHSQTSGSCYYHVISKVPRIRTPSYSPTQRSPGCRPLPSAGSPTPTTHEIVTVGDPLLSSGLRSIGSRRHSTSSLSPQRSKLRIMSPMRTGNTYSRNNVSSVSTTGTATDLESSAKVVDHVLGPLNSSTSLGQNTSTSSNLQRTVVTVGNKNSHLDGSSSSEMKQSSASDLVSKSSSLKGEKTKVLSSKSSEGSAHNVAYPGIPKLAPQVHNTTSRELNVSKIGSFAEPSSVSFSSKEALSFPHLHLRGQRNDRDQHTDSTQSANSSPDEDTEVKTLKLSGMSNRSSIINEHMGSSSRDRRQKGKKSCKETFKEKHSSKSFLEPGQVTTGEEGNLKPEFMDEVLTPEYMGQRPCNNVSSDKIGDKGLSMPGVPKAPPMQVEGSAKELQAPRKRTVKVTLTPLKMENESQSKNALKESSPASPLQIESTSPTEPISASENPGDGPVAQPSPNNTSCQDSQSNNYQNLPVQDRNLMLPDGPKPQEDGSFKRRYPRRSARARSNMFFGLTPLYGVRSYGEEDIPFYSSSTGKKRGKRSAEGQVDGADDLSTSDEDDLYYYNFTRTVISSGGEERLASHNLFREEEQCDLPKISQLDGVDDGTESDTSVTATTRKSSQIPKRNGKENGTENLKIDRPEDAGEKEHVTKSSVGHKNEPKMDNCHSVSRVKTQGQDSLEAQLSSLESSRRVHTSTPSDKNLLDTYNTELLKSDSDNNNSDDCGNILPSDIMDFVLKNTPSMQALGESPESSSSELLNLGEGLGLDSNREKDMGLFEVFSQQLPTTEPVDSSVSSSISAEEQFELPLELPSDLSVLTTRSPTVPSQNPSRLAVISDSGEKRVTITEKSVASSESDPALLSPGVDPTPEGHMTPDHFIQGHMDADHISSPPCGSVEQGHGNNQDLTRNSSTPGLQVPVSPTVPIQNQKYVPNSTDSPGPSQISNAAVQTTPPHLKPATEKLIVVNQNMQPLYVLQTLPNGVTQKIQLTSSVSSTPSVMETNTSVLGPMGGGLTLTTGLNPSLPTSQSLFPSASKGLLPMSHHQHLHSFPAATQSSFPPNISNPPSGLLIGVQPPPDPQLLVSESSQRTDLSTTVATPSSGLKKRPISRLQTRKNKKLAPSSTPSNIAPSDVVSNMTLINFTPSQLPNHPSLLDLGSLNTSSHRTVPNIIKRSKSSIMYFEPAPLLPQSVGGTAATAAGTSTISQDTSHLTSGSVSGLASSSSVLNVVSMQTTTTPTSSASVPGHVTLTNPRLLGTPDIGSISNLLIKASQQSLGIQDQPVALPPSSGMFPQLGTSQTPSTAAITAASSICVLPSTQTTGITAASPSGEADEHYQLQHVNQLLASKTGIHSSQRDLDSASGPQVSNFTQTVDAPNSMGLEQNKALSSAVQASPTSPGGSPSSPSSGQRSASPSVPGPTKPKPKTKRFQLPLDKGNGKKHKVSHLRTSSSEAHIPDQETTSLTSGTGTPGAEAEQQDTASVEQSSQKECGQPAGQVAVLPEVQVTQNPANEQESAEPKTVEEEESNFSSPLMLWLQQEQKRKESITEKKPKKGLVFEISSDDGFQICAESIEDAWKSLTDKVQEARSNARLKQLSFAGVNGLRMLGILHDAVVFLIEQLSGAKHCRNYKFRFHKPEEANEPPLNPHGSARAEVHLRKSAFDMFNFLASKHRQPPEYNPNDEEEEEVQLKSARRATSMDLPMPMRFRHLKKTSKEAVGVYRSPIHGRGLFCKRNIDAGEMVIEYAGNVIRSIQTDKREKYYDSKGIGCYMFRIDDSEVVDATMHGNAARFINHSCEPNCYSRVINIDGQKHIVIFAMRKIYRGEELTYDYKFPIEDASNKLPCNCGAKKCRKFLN", "test": "Confirmation of Inhibitors Targeting the Menin-MLL Interaction in MLL Related Leukemias: Competition With Fluorescein Labeled MLL-derived Peptide; further: potency means the concentration at half of the fitted maximal effect", "conditions": "Fluorescence polarization, fluorescein-MLL peptide displacement from menin", "text": "qHTS Assay for Inhibitors Targeting the Menin-MLL Interaction in MLL Related Leukemias\nNIH Chemical Genomics Center [NCGC]\nNIH Molecular Libraries Probe Centers Network [MLPCN]\nAssay Submitter (PI): Jolanta Grembecka, Tomasz Cierpicki, University of Virginia\nTranslocations of the MLL (Mixed Lineage Leukemia) gene are frequently found in human leukemias affecting both children and adults. Fusion of MLL to one of more than 60 genes results in generation of oncogenic proteins upregulating Hox genes, which are vital to blood cell development. Patients harboring fusion of the MLL gene suffer from aggressive leukemias and respond poorly to available therapies. All of the oncogenic fusion proteins have a preserved N-terminal fragment of MLL that has been identified to interact with menin. It has been recently discovered that association with menin is critical to the leukemogenic activity of the MLL fusion oncoproteins. Selective targeting of the menin-MLL interaction could provide an attractive therapeutic approach to develop novel drugs for MLL-related leukemias. Small molecules blocking the menin-MLL interaction should reverse the oncogenic potential of MLL fusion proteins.\nWe have developed and optimized a fluorescence polarization-based assay for the identification of Menin-MLL inhibitors. The assay was run employing two different MLL-derived peptides. The present assay uses a 12 amino acid peptide labeled with fluorescein at its N-terminus. This peptide consists of the menin high affinity binding motif from MLL and is potently bound by menin. Another peptide with a mutated sequence, labeled with Texas Red, was used in parallel as a less stringent screen for inhibitors.\nThe present assay was run to confirm the activity of hits from the primary screen.\nThe Menin protein, the MLL-wild type (w.t.) derived peptide (N-terminal 12 amino acids), the MLL-derived peptide labeled with Texas Red and the MLL-w.t. peptide labeled with Fluorescein were kindly supplied by laboratory of Dr. Jolanta Grembecka, University of Virginia. All protein and peptide solutions were stored in single use aliquots at -80C. The Eu3+ Cyrptate-conjugated mouse monoclonal antibody anti-6 Histidine (Eu3+-AB) and the Streptavidin-XL665 conjugate (XL665) were purchased from Cisbio International (Bedford, MA). All antibody and XL665 conjugate solution stocks were stored in single use aliquots at -20C. The Buffer components for all assays were purchased from Sigma-Aldrich (St. Louis, MO) and Invitrogen (Carlsbad, CA).\n1. FP reaction buffer: 50 mM Tris-HCl pH 7.5, 50 mM NaCl, 1mM DTT.\nBefore use, 0.05% BSA is added.\n2. Menin protein, MLL-w.t. labeled with fluorescein, MLL-mutant peptide labeled with texas red.\nStored in singe use aliquots at -80C.\n3. MLL-w.t. unlabeled peptide as positive control: 10 uM final in FP buffer.\n1. Prepare Menin at 200 nM, MLL-w.t.-fluorescein at 25 nM, and MLL-mutant-texas red at 50 nM mixture in FP buffer.\n2. Prepare Menin at 200 nM, MLL-w.t.-fluorescein at 25 nM, MLL-mutant-texas red at 50 nM, and 10 uM MLL-w.t. unlabeled mixture in FP buffer.\n3. Prepare MLL-w.t.-fluorescein at 25 nM and MLL-mutant-texas red at 50 nM mixture in FP buffer.\n3. Dispense 4 ul per well of reagent in step 1 in columns 2, 4 - 48 in a black 1536 well plate, dispense 4 ul per well of reagents from steps 2 and 3 in columns 1 and 3 respectively. Incubate plate at ambient for 15 minutes.\n4. Transfer 23 nl per well of compound to plate and incubate at ambient for 1 hr.\n5. Read fluorescence polarization for each label using the PerkinElmer Envision.\nEnvision protocol for fluorescein: FITC FP Dual Enh Mirror, Excitation filter 480, Emission filter (1) P-pol 535, Emission filter (2) S-pol 535\nEnvision protocol for texas red: FP Dual Enh Mirror, Excitation filter 555, Emission filter (1) P-pol 632, Emission filter (2) S-pol 632", "values": [
      {"smiles": "N=C1c2ccccc2CN1c1ccc(N2CCOCC2)c(S(=O)(=O)Nc2ccc(Cl)cc2)c1", "Potency": "71 µM (active)"},
      {"smiles": "CCCC(c1nnnn1Cc1ccco1)N1CCN(C2CCCC2)CC1", "note": "(configuration not stated)", "Potency": "126 µM (active)"},
      {"smiles": "c1cc(CN2CCCNCCNCCCNCC2)ccc1CN1CCCNCCNCCCNCC1", "Potency": "31.6 µM (active)"},
      {"smiles": "COc1ccccc1NS(=O)(=O)c1cc(N2Cc3ccccc3C2=N)ccc1N1CCOCC1", "Potency": "71 µM (active)"},
      {"smiles": "NC(=O)[C@@H]1CCCNc2c(I)cc([N+](=O)[O-])cc2C(=O)N[C@@H](CCCN=C(N)N)C(=O)N[C@@H](CCCN=C(N)N)C(=O)N1", "Potency": "251 µM (active)"},
      {"smiles": "CCC(c1nnnn1Cc1ccc(F)cc1)N1CCN(C2CCCCC2)CC1", "note": "(configuration not stated)", "Potency": "126 µM (active)"},
      {"smiles": "CCC(C)CCCCC(=O)NC(CCN)C(=O)NC(C(=O)NC(CCN)C(=O)NC1CCNC(=O)C(C(C)O)NC(=O)C(CCN)NC(=O)C(CCN)NC(=O)C(CC(C)C)NC(=O)C(Cc2ccccc2)NC(=O)C(CCN)NC1=O)C(C)O", "note": "(configuration not stated) ({Octanoyl(6-Me)}-[Dab]T[Dab][Dab][Dab]FL[Dab][Dab]T; lactam 4-C; configuration not given here)", "Potency": "10 µM (active)"},
      {"smiles": "COC(=O)[C@H](C)NC(=O)c1cc2c(cn1)[nH]c1ccccc12", "Potency": "50.2 µM (active)"},
      {"smiles": "CCOc1cc(CNCCc2ccc(S(N)(=O)=O)cc2)ccc1OCc1ccccc1", "Potency": "126 µM (active)"},
      {"smiles": "Cc1cc2c(N)cccc2nn1", "Potency": "141 µM (active)"},
      {"smiles": "C[C@H](NC(=O)c1cc2c(cn1)[nH]c1ccccc12)C(=O)O", "Potency": "71 µM (active)"},
      {"smiles": "CCC[n+]1c2ccccc2cc2ccccc21", "Potency": "63.2 µM (active)"},
      {"smiles": "CCCC[n+]1c2ccccc2cc2ccccc21", "Potency": "63.2 µM (active)"},
      {"smiles": "COc1ccc(Cn2nnnc2C(c2ccc3ncccc3c2)N2CCN(C3CCCCC3)CC2)cc1", "note": "(configuration not stated)", "Potency": "200 µM (active)"},
      {"smiles": "O=C(C[N+]12CC[N+](CC(=O)c3ccc(F)cc3)(CC1)CC2)c1ccc(F)cc1", "Potency": "79.4 µM (active)"},
      {"smiles": "Cc1sc2ncnc(NC3CCN(Cc4ccccc4)CC3)c2c1C", "Potency": "63.1 µM (active)"},
      {"smiles": "CC1(C)CN=C(N2CCN(c3ncnc4sc5c(c34)CCCC5)CC2)S1", "Potency": "22.4 µM (active)"},
      {"smiles": "CNC[C@H](CC1CCCCC1)NC[C@H](Cc1ccccc1)NCCC12CC3CC(CC(C3)C1)C2", "Potency": "79.4 µM (active)"},
      {"smiles": "NC(=NCCCCCCN=C(N)/N=C(\\N)Nc1ccc(Cl)cc1)/N=C(\\N)Nc1ccc(Cl)cc1", "Potency": "141 µM (active)"},
      {"smiles": "CCC(C)CCCCC(=O)N[C@@H](CCN)C(=O)N[C@H](C(=O)N[C@@H](CCN)C(=O)N[C@H]1CCNC(=O)C([C@@H](C)O)NC(=O)[C@@H](CCN)NC(=O)[C@H](CCN)NC(=O)[C@H](CC(C)C)NC(=O)[C@@H](CC(C)C)NC(=O)[C@H](CCN)NC1=O)[C@@H](C)O", "note": "(stereo partly drawn) ({Octanoyl(6-Me)}-[Dab]T[Dab][Dab][Dab][dL]L[Dab][dDab][ξThr(3R)]; lactam 4-C)", "Potency": "12.6 µM (active)"},
      {"smiles": "CC(=O)NC1C(=O)N(CCN2CCOCC2)c2ccc(C)cc21", "note": "(configuration not stated)", "Potency": "79.6 µM (active)"},
      {"smiles": "CCc1cc2c(N3CCN(C(=O)c4ccco4)CC3)ncnc2s1", "Potency": "63.1 µM (active)"}
    ]}
  ]
}
